Assay results taken from PubChem BioAssay (NCI).
This is part of a sample that, as a whole, favours compounds with a hit. Of some 79,000 tested, about 15% had one in any assay. Calls of active or inactive are those of the source. Rule as the data show it: active = growth inhibition above about 70%; inactive = the rest.

Experiments:
[1] = NCI Yeast Anticancer Drug Screen. Data for the rad52 strain (AID 147);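 also: 0% = growth of vehicle-treated control cultures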; conditions: S. cerevisiae rad52 mutant growth inhibition, active compounds read high
How it was run: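 Genetically altered yeast (DNA damage repair defect) treated with compound; inhibition calculated relative to vehicle.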

[2] = NCI Yeast Anticancer Drug Screen. Data for the wt1 strain (AID 149);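 also: 0% = growth of vehicle-treated wt1 cultures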; conditions: S. cerevisiae wt1 strain (SPY 50644) growth inhibition, active compounds read high
How it was run: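 Vehicle-normalised growth inhibition; strain wt1; compound exposure.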

[3] = NCI Yeast Anticancer Drug Screen. Data for the rad50EPP+ strain (AID 151);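 also: 0% = growth of vehicle-treated control cultures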; conditions: S. cerevisiae rad50 mutant strain, active compounds read high
How it was run: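 Strain rad50EPP+; compound exposure; % growth inhibition vs vehicle.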

[4] = NCI Yeast Anticancer Drug Screen. Data for the mgt1 strain (AID 153); conditions: S. cerevisiae mgt1 mutant growth inhibition, active compounds read high
How it was run: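 Read-out: yeast growth inhibition vs vehicle control. Strain mgt1, drawn from a panel altered in DNA damage repair or cell cycle control.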

[5] = NCI Yeast Anticancer Drug Screen. Data for the rad50 strain (AID 155);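 also: 0% = growth of vehicle-only cultures of the same strain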; conditions: S. cerevisiae rad50 strain growth inhibition, active compounds read high
How it was run: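 A DNA repair-deficient yeast mutant serves as the test organism; compound-induced growth inhibition is calculated against vehicle-treated cells.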

[6] = NCI Yeast Anticancer Drug Screen. Data for the mec2-1 strain (AID 157); conditions: S. cerevisiae mec2-1 strain, active compounds read high
How it was run: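 Cells of the genetically defined mec2-1 yeast strain are incubated with test compound. Inhibition of growth is calculated against vehicle-treated controls.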

[7] = NCI Yeast Anticancer Drug Screen. Data for the rad14 strain (AID 159);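 also: 0% = growth of vehicle-treated control cultures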; conditions: S. cerevisiae rad14 strain growth inhibition, active compounds read high
How it was run: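 Vehicle-treated cultures served as the baseline for growth inhibition of a DNA repair-mutant yeast strain exposed to each compound.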

[8] = NCI Yeast Anticancer Drug Screen. Data for the sgs1 mgt1 strain (AID 161);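 also: 0% = growth of cultures given vehicle only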; conditions: S. cerevisiae sgs1 mgt1 strain, active compounds read high
How it was run: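 Mutant yeast exposed to compound; growth scored against vehicle-only wells.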

[9] = NCI Yeast Anticancer Drug Screen. Data for the CLN2oe strain (AID 163);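 also: 0% = growth of vehicle-only control cultures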; conditions: S. cerevisiae CLN2oe strain, active compounds read high
How it was run: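 Strain altered in cell-cycle control, incubated with compound; growth compared to solvent-treated controls.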

[10] = NCI Yeast Anticancer Drug Screen. Data for the cln2 rad14 strain (AID 165);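 also: 0% = growth equal to vehicle treated cultures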; conditions: S. cerevisiae cln2 rad14 strain, active compounds read high
How it was run: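 The screen exposed genetically defined yeast (cln2 rad14) to test compounds and scored growth inhibition relative to vehicle-treated controls.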

[11] = NCI Yeast Anticancer Drug Screen. Data for the bub3 strain (AID 167); conditions: S. cerevisiae bub3 mutant strain, active compounds read high
How it was run: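 Inhibition values come from growth of compound-treated mutant yeast normalised to vehicle-treated controls.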

[12] = NCI Yeast Anticancer Drug Screen. Data for the wt2 strain (AID 169);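 also: 0% = growth of vehicle-treated yeast cultures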; conditions: S. cerevisiae wt2 strain growth inhibition, active compounds read high
How it was run: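 Steps: yeast strain treated with compound; growth recorded; inhibition calculated relative to cultures given vehicle alone.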

[13] = NCI Yeast Anticancer Drug Screen. Data for the mlh1 strain (AID 171);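 also: 0% = growth of vehicle-treated control cultures of the same strain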; conditions: S. cerevisiae mlh1 strain growth inhibition, active compounds read high
How it was run: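 Yeast screen: mutant strain plus compound, growth scored against vehicle control wells.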

[14] = NCI Yeast Anticancer Drug Screen. Data for the sgs1 strain (AID 173);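 also: 0% = growth of vehicle-only control cultures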; conditions: S. cerevisiae sgs1 mutant, active compounds read high
How it was run: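 Inhibition of yeast growth served as the measure. The mutant strain was treated with each compound, and growth was normalised to cultures receiving vehicle alone.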

[15] = NCI Yeast Anticancer Drug Screen. Data for the mlh1 rad18 strain (AID 175); conditions: S. cerevisiae mlh1 rad18 strain growth inhibition, active compounds read high
How it was run: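 Compound-treated yeast growth, normalised to vehicle controls. Strain bears defined DNA repair mutations.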

[16] = NCI Yeast Anticancer Drug Screen. Data for the rad18 strain (AID 177); conditions: S. cerevisiae rad18 mutant growth inhibition, active compounds read high
How it was run: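 Inhibition values reflect reduced yeast growth compared with vehicle-treated controls, using a strain engineered with a DNA damage repair defect.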

[17] = at 5.0 µM (retest, dose inferred, filed as 0.5)
[18] = at 50.0 µM (retest, dose inferred, filed as 5.0)

Measured: growth inhibition

N#C/C(=C\NC(=S)Nc1ccc(S(N)(=O)=O)cc1)C(=O)c1ccc2ccccc2c1
inactive: [1]; at 1.2 µM -2% | [1]; at 3.7 µM -1% | [1]; at 11.0 µM 0% | [1]; at 33.0 µM -3% | [1]; at 100.0 µM 3% | [2]; at 1.2 µM 2% | [2]; at 3.7 µM 3% | [2]; at 11.0 µM 1% | [2]; at 33.0 µM 1% | [2]; at 100.0 µM 3% | [3]; at 1.2 µM -1% | [3]; at 3.7 µM -3% | [3]; at 11.0 µM 0% | [3]; at 33.0 µM 0% | [3]; at 100.0 µM -2% | [4]; at 1.2 µM -2% | [4]; at 3.7 µM -3% | [4]; at 11.0 µM -3% | [4]; at 33.0 µM -12% | [4]; at 100.0 µM 0% | [5]; at 1.2 µM -5% | [5]; at 3.7 µM -16% | [5]; [17] 57% | [5]; at 11.0 µM -18% | [5]; at 33.0 µM -2% | [5]; at 50.0 µM -13.3% | [5]; at 100.0 µM -1% | [6]; at 1.2 µM 0% | [6]; at 3.7 µM 2% | [6]; at 11.0 µM 2% | [6]; at 33.0 µM 5% | [6]; at 50.0 µM -3.5% | [6]; at 100.0 µM -1% | [7]; at 1.2 µM -1% | [7]; at 3.7 µM -1% | [7]; at 11.0 µM 1% | [7]; at 33.0 µM 2% | [7]; at 100.0 µM 6% | [8]; [17] 25% | [8]; at 50.0 µM -13.2% | [9]; at 1.2 µM -2% | [9]; at 3.7 µM -4% | [9]; at 11.0 µM -4% | [9]; at 33.0 µM 0% | [9]; at 100.0 µM -1% | [10]; at 50.0 µM 39.2% | [11]; at 1.2 µM -2% | [11]; at 3.7 µM -1% | [11]; at 11.0 µM -2% | [11]; at 33.0 µM -3% | [11]; at 50.0 µM -16.1% | [11]; at 100.0 µM -3% | [12]; at 1.2 µM -1% | [12]; at 3.7 µM -1% | [12]; at 11.0 µM -1% | [12]; at 33.0 µM 0% | [12]; at 100.0 µM -1% | [13]; at 1.2 µM -1% | [13]; at 3.7 µM 1% | [13]; at 11.0 µM 1% | [13]; at 33.0 µM 3% | [13]; at 100.0 µM 5% | [14]; at 1.2 µM 0% | [14]; at 3.7 µM 2% | [14]; at 11.0 µM 0% | [14]; at 33.0 µM 7% | [14]; at 100.0 µM 9% | [15]; at 50.0 µM 22.1% | [16]; at 1.2 µM -9% | [16]; at 3.7 µM -1% | [16]; at 11.0 µM 0% | [16]; at 33.0 µM -1% | [16]; at 100.0 µM 5%
active: [5]; [18] 97% | [6]; [17] 87% | [6]; [18] 95% | [8]; [18] 96% | [10]; [17] 92% | [10]; [18] 78% | [11]; [17] 99% | [11]; [18] 91% | [15]; [17] 84% | [15]; [18] 97%

O=C1SS(=O)c2ccccc21 (stereo unspecified)
active: [1]; at 100.0 µM 76% | [4]; at 100.0 µM 83% | [5]; [18] 89% | [5]; at 100.0 µM 79% | [6]; [18] 99% | [6]; at 100.0 µM 83% | [8]; [18] 85% | [11]; [18] 96% | [11]; at 100.0 µM 89% | [15]; [18] 95% | [16]; at 100.0 µM 90%
inactive: [1]; at 1.2 µM 11% | [1]; at 3.7 µM 6% | [1]; at 11.0 µM 8% | [1]; at 33.0 µM 25% | [2]; at 1.2 µM -5% | [2]; at 3.7 µM -2% | [2]; at 11.0 µM 12% | [2]; at 33.0 µM -5% | [2]; at 100.0 µM 67% | [3]; at 1.2 µM 7% | [3]; at 3.7 µM 5% | [3]; at 11.0 µM 7% | [3]; at 33.0 µM 23% | [3]; at 100.0 µM 65% | [4]; at 1.2 µM 9% | [4]; at 3.7 µM 12% | [4]; at 11.0 µM 12% | [4]; at 33.0 µM 42% | [5]; at 1.2 µM 5% | [5]; at 3.7 µM 0% | [5]; [17] 32% | [5]; at 11.0 µM 2% | [5]; at 33.0 µM 26% | [5]; at 50.0 µM 34.1% | [6]; at 1.2 µM 5% | [6]; at 3.7 µM 18% | [6]; [17] 27% | [6]; at 11.0 µM -3% | [6]; at 33.0 µM 13% | [6]; at 50.0 µM 44.1% | [7]; at 1.2 µM -11% | [7]; at 3.7 µM -3% | [7]; at 11.0 µM -17% | [7]; at 33.0 µM -4% | [7]; at 100.0 µM 61% | [8]; [17] 34% | [8]; at 50.0 µM 50% | [9]; at 1.2 µM 7% | [9]; at 3.7 µM 13% | [9]; at 11.0 µM 17% | [9]; at 33.0 µM 24% | [9]; at 100.0 µM 57% | [10]; [17] 11% | [10]; [18] 38% | [10]; at 50.0 µM 5.75% | [11]; at 1.2 µM -5% | [11]; at 3.7 µM 2% | [11]; [17] 24% | [11]; at 11.0 µM -5% | [11]; at 33.0 µM 0% | [11]; at 50.0 µM 40.3% | [12]; at 1.2 µM 7% | [12]; at 3.7 µM 8% | [12]; at 11.0 µM 8% | [12]; at 33.0 µM 17% | [12]; at 100.0 µM 66% | [13]; at 1.2 µM 6% | [13]; at 3.7 µM 20% | [13]; at 11.0 µM 17% | [13]; at 33.0 µM 24% | [13]; at 100.0 µM 68% | [14]; at 1.2 µM -7% | [14]; at 3.7 µM 5% | [14]; at 11.0 µM 8% | [14]; at 33.0 µM 21% | [14]; at 100.0 µM 39% | [15]; [17] 57% | [15]; at 50.0 µM 0% | [16]; at 1.2 µM 13% | [16]; at 3.7 µM 15% | [16]; at 11.0 µM 15% | [16]; at 33.0 µM 39%
